Test results taken from PubChem BioAssay (NCATS).
Results filed as inconclusive are left out. Active and inactive are the calls of the source. The call rests on the fitted dose curve; in most records, active means well fitted inhibition curve with a large enough effect; inconclusive means small, poorly fitted or top-dose-only effect; inactive means flat fitted curve, though single readings scatter.

Legend:
Assay in all cases: qHTS profiling for inhibitors of Plasmodium falciparum proliferation (AID 504749); further: nearly all actives have a fitted effect of over 60% in size
Conditions in all cases: P. falciparum in erythrocytes, SYBR Green DNA, 72 h; series mostly up to 28.7 µM
7G8 = system: 7G8
Procedure, shortened: (§1)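 Infected RBCs, 0.3% parasitemia/2.5% Hct final; cpd 72 h, 37 C, 5% CO2; lysis buffer with saponin/triton/SYBR Green I, o/n RT dark; FI 485/535; norm. to artemisinin (0.29 uM) and DMSO.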

AA1029 = system: AA1029
Procedure, shortened: as §1

AS120 = system: AS120
Procedure, shortened: as §1

ATS189 = system: ATS189
Procedure, shortened: as §1

ATS95 = system: ATS95
Procedure, shortened: as §1

C2A = system: C2A
Procedure, shortened: as §1

CP185 = system: CP185
Procedure, shortened: as §1

CP191 = system: CP191
Procedure, shortened: as §1

CP192 = system: CP192
Procedure, shortened: as §1

CP194 = system: CP194
Procedure, shortened: as §1

CP201 = system: CP201
Procedure, shortened: as §1

CP203 = system: CP203
Procedure, shortened: as §1

CP211 = system: CP211
Procedure, shortened: as §1

CP215 = system: CP215
Procedure, shortened: as §1

CP217 = system: CP217
Procedure, shortened: as §1

CP237 = system: CP237
Procedure, shortened: as §1

CP238 = system: CP238
Procedure, shortened: as §1

CP247 = system: CP247
Procedure, shortened: as §1

CP250 = system: CP250
Procedure, shortened: as §1

CP252 = system: CP252
Procedure, shortened: as §1

Measured: Potency
Potency means the concentration at half of the fitted maximal effect.

O=C(O)c1cc2cc(Cc3cccnc3)ccc2o1
inactive: all assays above

O=C1CCC(c2ccc(-n3ccnc3)cc2)=NN1
inactive: all assays above

N[C@@H](Cc1cnc[nH]1)C(=O)O
inactive: all assays above

CCCCOc1ccc(OCCCN2CCOCC2)cc1
inactive: all assays above

Cc1c(C)n(CCN(C)C)c2ccc(C(=O)OCCN(C)C)cc12
active: 7G8 8.91 µM | CP237 11.2 µM
inactive: all other assays above

CCCCCCCCCCCCCCCCCC(=O)OCC(O)CO (stereo not given)
inactive: all assays above

CN=C(NC#N)NCCSCc1csc(N=C(N)N)n1
inactive: all assays above

CCCCOc1ccc(C(=O)CCN2CCCCC2)cc1
inactive: all assays above

CC(=O)N(O)CCCCCNC(=O)CCC(=O)N(O)CCCCCNC(=O)CCC(=O)N(O)CCCCCN
inactive: all assays above

COc1cccc2c1C(=O)c1c(O)c3c(c(O)c1C2=O)C[C@@](O)(C(C)=O)C[C@@H]3O[C@H]1C[C@H](N)[C@H](O)[C@H](C)O1
active: 7G8 1.26 µM | AA1029 4.47 µM | AS120 3.98 µM | ATS189 8.91 µM | ATS95 4.47 µM | C2A 3.16 µM | CP185 4.47 µM | CP191 3.16 µM | CP192 6.01 µM | CP194 7.57 µM | CP201 9.53 µM | CP203 8.49 µM | CP211 3.79 µM | CP215 7.57 µM | CP217 1 µM | CP237 1 µM | CP238 3.98 µM | CP247 1.41 µM | CP250 1 µM | CP252 1.12 µM

Cc1c(C(C)C)c(=O)n(-c2ccccc2)n1C
inactive: all assays above

O=C(CCN1CCC(c2ccccc2)C1)c1ccc2c(c1)OCCO2 (stereo not given)
inactive: all assays above

O=S1(=O)c2cccc3cccc(c23)N1CCCN1CCN(c2ccc(F)cc2)CC1
active: 7G8 12.6 µM
inactive: all other assays above

NCCCC[C@H](N[C@@H](CCc1ccccc1)C(=O)O)C(=O)N1CCC[C@H]1C(=O)O
inactive: all assays above

COc1cc2c(cc1OC)C(C(C(=O)N(CCc1ccc(OC)c(OC)c1OC)CCc1ccc(OC)c(OC)c1OC)c1ccccc1)=NCC2 (stereo not given)
active: 7G8 0.316 µM | AA1029 2.51 µM | ATS95 3.55 µM | CP185 10 µM | CP191 10 µM | CP192 13.5 µM | CP194 13.5 µM | CP201 15.1 µM | CP203 6.75 µM | CP211 12 µM | CP215 6.75 µM | CP217 4.47 µM | CP237 2 µM | CP238 6.31 µM | CP247 4.47 µM | CP250 7.08 µM | CP252 5.01 µM
inactive: AS120 | ATS189 | C2A

CCN(CC)C(=O)N1CCN(C)CC1
inactive: all assays above

CCn1cc(C(=O)O)c(=O)c2cnc(N3CCCC3)nc21
inactive: all assays above

CC(=O)Nc1c(I)cc(I)c(C(=O)O)c1I
inactive: all assays above

CCCn1c(=O)[nH]c(=O)c2[nH]cnc21
inactive: all assays above

O=C(O)CCCCC(=O)O
inactive: all assays above

O=c1ccc2ccccc2o1
inactive: all assays above

C=CCc1ccc(O)c(OC)c1
inactive: all assays above

COc1c2occc2c(OC)c2c(=O)cc(C)oc12
inactive: all assays above

COc1cc(C(=S)N2CCOCC2)cc(OC)c1OC
inactive: all assays above

CCOC(=O)OC(C)OC1=C(C(=O)Nc2ccccn2)N(C)S(=O)(=O)c2ccccc21 (stereo not given)
inactive: all assays above
